KCC2 mod: KCC2 cotransporter modulators, thallium flux, primary screen, cell-based, HEK293 KCC2, FluoZin-2 fluorescence, MLSMR. Solute carrier family 12 member 5 (Homo sapiens), Q9H2X9. KCC2 cells, thallium flux FluoZin-2 fluorescence. B-score of Tl+ flux slope (higher = more flux/activation; lower = inhibition) at 10 µM. 190,000 tested, 2.2% active. AID 1456, 2008;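 active = thallium flux slope and its plate-corrected score both differing from the plate sample mean at a set confidence after two filtering rounds, in either direction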;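 note: slope of fluorescence scaled to starting intensity during 10 to 20 s after thallium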
Efflux pump mplx: inhibitors of Candida efflux pumps in yeast, primary screen, S. cerevisiae, Nile Red, multiplex; inhibition, % at 10 µM; 330,000 tested, 0.44% active; S. cerevisiae Candida pump triplex; AID 485275, 2010;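 active = plate passing quality check with inhibition over a set limit, or well fluorescence over plate mean plus 4 SD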;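 note: Nile Red retained in pooled yeast measured as flow cytometry median fluorescence; 0% = buffer negative control and 100% = Enniatin B positive control; higher means more Nile Red kept so more efflux inhibition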
Cardio protect: cardioprotection against H2O2-induced cell death, primary screen, uHTS, H9c2 cells, ATPLite luminescence; H9c2 cardiomyocytes, H2O2 injury protection, 2 h; protection from H2O2 cell death, % at 20 µM; 360,000 tested, 0.63% active;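 active = compounds giving at least 50% protection of heart cells from peroxide-induced death in the single-dose screen, raw or plate-pattern-corrected value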;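 note: 0% = DMSO wells with peroxide and 100% = DMSO wells without peroxide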
PHOSPHO1 block: PubChem AID 1565 | Phosphoethanolamine/phosphocholine phosphatase (Homo sapiens), Q8TCT1 | inhibition, % at 13.3 µM | recombinant PHOSPHO1, absorbance phosphatase assay | 290,000 tested, 1.1% active; in the data active = inhibition above about 60%
Target sequence (Q8TCT1 whole entry, looked up): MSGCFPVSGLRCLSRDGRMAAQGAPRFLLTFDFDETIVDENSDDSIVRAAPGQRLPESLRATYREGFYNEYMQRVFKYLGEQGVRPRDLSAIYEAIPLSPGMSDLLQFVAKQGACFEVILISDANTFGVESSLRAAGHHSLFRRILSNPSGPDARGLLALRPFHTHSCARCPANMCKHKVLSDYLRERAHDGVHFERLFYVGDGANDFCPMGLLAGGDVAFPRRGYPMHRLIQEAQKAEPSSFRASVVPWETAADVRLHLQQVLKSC
Calb FLC: C. albicans growth inhibition with fluconazole, primary screen, CaCi-2 strain, Alamar Blue fluorescence. C. albicans CaCi-2 (fluconazole-resistant clinical isolate) + fluconazole, 48 h. growth inhibition, % (test concentration not listed). 300,000 tested, 0.57% active. AID 1979, 2009;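 active = growth inhibition above about 58% in most replicates, limit read from the data, passing the limit was not always enough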;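 note: all wells also contain fluconazole at 8 µg/ml as a sub-toxic cotreatment; 0% = median of DMSO wells and 100% = median of geldanamycin control wells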
* marks the source's active call; other numbers are inactive results; . = no result shown. In the library only some 3.3% were active in any assay of this set; here they are far more common.

SMILES	KCC2 mod	Efflux pump mplx	Cardio protect	PHOSPHO1 block	Calb FLC
O=S(=O)(Nc1cc(S(=O)(=O)N2CCOCC2)ccc1Cl)c1ccccc1	.	-0.1	-2.8	.	.
CC(=O)c1c(C)[nH]c(C(=O)CSc2ncnc3sc(-c4ccccc4)cc23)c1C	28.8*	0.3	-14.2	-42.1	4.5
O=C(c1ccccc1)N1CCN(c2ccccc2)CC1	.	.	5.7	.	.
COC(=O)CSc1nnc(CSc2nc(C)cc(C)n2)n1Cc1ccco1	2.4	0.0	0.7	10.4	-5.6
CN(CCNC(=O)c1ccc(CS(=O)(=O)c2c(Cl)cccc2Cl)o1)CCc1ccccc1	.	0.0	4.7	64.9*	-5.3
COc1ccc(N2CCN(S(=O)(=O)CCNC(=O)c3ccc(Br)o3)CC2)cc1	.	0.0	-0.6	64.9*	-3.8
C=CCn1c(COc2ccccc2)nnc1SCc1ccc(C#N)cc1	-0.503	0.2	-1.9	38.6	22.9
Cc1nnc(NC(=O)CSc2ncnc3c2cnn3-c2ccccc2C)s1	-1.88	-0.1	-0.8	28.3	84.6*
c1ccc2c(c1)[nH]c1ccccc12	.	0.1	-8.9	.	-0.1
CCOC(=O)N1CCN(c2c(F)cc3[nH]c(=S)[nH]c3c2Br)CC1	1.35	0.0	-3.6	71.4*	-8.6
O=C(CCC(=O)Nc1ccc(F)cc1)N/N=C/c1ccc(O)cc1O	1.1	-0.1	74.1*	-15.2	-4.2
COc1ccc2[nH]c3c(=O)n(CCCCC(=O)N4CCCC4)c(=S)[nH]c3c2c1	0.00108	-0.1	5.8	100.2*	13.6
O=C(NNC(=O)c1cccc(Cl)c1)NNC(=O)c1cccc(Cl)c1	.	-0.1	0.0	.	.
CCOC(=O)c1c(C)[nH]c(C)c1C(=O)COC(=O)c1cccnc1OCC	.	-0.1	5.6	.	.
Cc1c(CCCC(=O)O)sc(N)c1C(=O)c1cccc(C(F)(F)F)c1	.	0.0	9.4	.	0.6
CC1=NN(C(N)=S)C(=O)C1N=Nc1ccc(C)cc1C (centres undefined)	20.8*	-0.1	.	18.2	23.5
CCc1nnc(NC(=O)CCC(=O)N2CCN(C3c4ccccc4-c4ccccc43)CC2)s1	-0.341	-0.2	61.2*	-3.3	-0.5
COc1cc(OC)c(NC(=S)NCc2ccccc2)cc1Cl	-0.344	-0.2	11.6	-27.9	125.5*
COc1cc(-c2nnc(SCc3cc(=O)oc4cc(C)ccc34)o2)cc(OC)c1OC	0.325	0.2	2.4	73.5*	31.6
CCc1ccc(-c2nc(SCC(=O)N(C)C3CCS(=O)(=O)C3)n[nH]2)cc1 (centres undefined)	.	0.0	-15.7	.	-6.2
COc1ccc(NC(=O)C2CC(=O)n3ncnc3N2)cc1 (centres undefined)	-0.482	0.0	7.2	3.8	-9.3
Oc1c(Cl)cc(Cl)cc1/C=N/c1nccs1	0.12	-0.2	61.2*	55.8	-4.5
N#CC1=C(N)NC(SCC(=O)c2ccc(Br)cc2)=C(C#N)C12CCCCC2	-2.83	0.0	-20.0	9.5	16.7
CCCCCC(=O)N/N=C/c1cc(Br)c(O)c(OC)c1	-0.244	-0.3	-1.7	-3.4	-0.3
COc1ccc(OC)c(C2CC(=O)N3CN(c4cccc(Cl)c4C)CSC3=C2C#N)c1 (centres undefined)	.	-0.1	-4.1	92.8*	-4.8
SMILES	KCC2 mod	Efflux pump mplx	Cardio protect	PHOSPHO1 block	Calb FLC
Cc1ccc(S(=O)(=O)C(C#N)c2nc3ccccc3nc2N2CCN(C)CC2)cc1C (centres undefined)	0.118	0.2	5.1	19.1	82.9*
Cn1c(C2CCCN2C(=O)OC(C)(C)C)n[nH]c1=S (centres undefined)	.	0.1	-3.7	97.1*	4.8
COc1ccccc1/C=N\NC(=O)c1c(C)nc2ccc(Cl)cn12	.	0.0	7.8	4.6	-28.3
O=C(COC(=O)c1ccc([N+](=O)[O-])o1)Nc1cccc(S(=O)(=O)N2CCCCC2)c1	0.051	0.0	53.4*	21.0	8.7
O=C(NNc1ccccc1)C(CCO)C(=O)NNc1ccccc1	-0.157	-0.5	2.5	-11.0	100.3*
O=[N+]([O-])c1ccc(O)c(C(C#Cc2ccccc2)N2CCOCC2)c1 (centres undefined)	1.28	0.1	-4.6	12.3	32.8
Cc1ccc(C(C(=O)NCc2ccc(F)cc2)N(Cc2ccco2)C(=O)c2snc(C(N)=O)c2N)o1 (centres undefined)	.	0.2	39.5	44.0	-2.4
CCC1(C)Cc2c(C#N)c(N)n(-c3ccccc3)c(=S)c2CO1 (centres undefined)	1.02	-0.1	2.2	24.1	-2.8
CC(=O)C1=C(C)NC(SCC(=O)c2ccc(F)cc2)=C(C#N)C1CC(C)C (centres undefined)	-1.92	0.1	-9.9	-29.0	5.1
O=C(Cc1csc(Nc2nc(=S)[nH]c3ccccc23)n1)NCc1ccc(Cl)cc1	5.88*	0.0	-1.2	-1.4	6.2
O=C(CSc1nc2ccccc2s1)N1CCN(C(=O)c2ccco2)CC1	-0.0157	0.1	12.7	-3.4	-5.9
COc1cc(C(=O)NC2CC(C)(C)CC(C)(C)C2)ccc1OC1CCN(C(C)=O)CC1	.	-0.1	-0.2	.	1.9
COc1ccc(C(=O)NCCCN2CCCC2=O)cc1S(=O)(=O)N1CCOCC1	.	.	5.0	.	.
COCCN(C(=O)CNC(=O)c1ccco1)C(C(=O)NC1CCCC1)c1ccc(F)cc1 (centres undefined)	.	0.6	2.0	0.0	-9.6
O=C(Nc1cccc(/C=C/c2ccccn2)c1)c1cc(Cl)ccn1	.	0.1	3.3	26.1	-0.1
CCCc1nc2ccccc2c(C(=O)OC2CCOC2=O)c1CC (centres undefined)	.	0.0	5.2	66.1*	-1.2
NC(=O)c1ccc(NC(=O)C2CCCO2)cc1 (centres undefined)	-0.105	-0.2	4.8	25.7	-4.9
O=C(CSc1nccn1-c1ccc(Cl)cc1)NCc1ccc2c(c1)OCO2	-1.38	-0.1	-5.3	68.4*	-3.7
O=C(NC1CCCCC1)C(c1cccnc1)N(C(=O)c1csnn1)c1ccc(F)cc1 (centres undefined)	.	0.1	-0.9	39.2	-0.6
CCOc1ccc(/C=N/OCC(=O)Nc2ccc3c(c2)OCO3)cc1	-1.53	0.1	-16.9	-10.0	99.8*
CCN(C[C@H]1N[C@@](C)(C(=O)OC)[C@H]2C(=O)N(Cc3ccccc3)C(=O)[C@@H]12)C(=O)c1ccc(C(C)(C)C)cc1	.	0.2	57.0*	.	.
CCn1c(CSc2nc3ccccc3s2)nnc1SCC(=O)c1ccc(Cl)cc1	-0.728	-0.1	-20.9	73.4*	11.3
CC(=O)Nc1ccc(/C(C)=N/NS(=O)(=O)c2ccc(C)cc2)cc1	0.516	0.0	-2.9	5.4	-2.2
CN1CCC(N(C)C(=O)CCc2nc3ccccc3c(=O)[nH]2)CC1	0.791	-0.1	77.6*	-3.7	27.7
Fc1ccc(-n2cc(CNCCc3ccccn3)c(-c3ccccc3Cl)n2)cc1	.	0.0	-3.6	67.1*	-12.7
O=C1OCC(Cn2c3ccccc3c3ccccc32)O1 (centres undefined)	0.671	-0.2	0.5	77.6*	9.2
CC(=O)C1=C(C)NC(SCC(N)=O)=C(C#N)C1C (centres undefined)	0.481	0.0	-4.1	88.2*	0.4
C=CCNc1nc2ccccc2nc1NS(=O)(=O)c1ccc(Cl)cc1	.	0.0	-7.7	19.0	0.0

Screens deposited in PubChem by several laboratories.
